Experimental data from PubChem BioAssay AID1159580 (chemical genetic matrix, 2015).
Where “and” joins values, the source holds several entries; their conditions need not be identical. Equal values may be shown once. About 2,000 (36%) of roughly 5,500 compounds were called active. Another 18% or so got no clear call; they are omitted. Cut-off read from the data, not from the text of the source: active = normalized growth mostly below about 0.91 (no sharp cut-off); inconclusive = no clear call, values can overlap the other calls; inactive = mostly above about 0.92. The list shows a part of the results. Where a structure was tested more than once in an assay, its records may differ in their call.

Test: chemical genetic growth profiling, strain panel (AID 1159580);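 note: tested at 20 µM; growth read once vehicle control cultures reached saturation at 30 °C; 1 = growth at the plate median or of vehicle wells; lower values mean less growth of the strain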
Settings: S. cerevisiae deletion strains, growth OD
[1] = locus YAL040C, strain CLN3, stronger effect = lower value
[2] = locus YCL061C, strain MRC1 (second series), stronger effect = lower value
[3] = locus YDR150W, strain NUM1, stronger effect = lower value
[4] = locus YDR363W, strain ESC2, stronger effect = lower value
[5] = locus YER002W, strain NOP16, stronger effect = lower value
[6] = locus YGR078C, strain PAC10, stronger effect = lower value
[7] = locus YNL153C, strain GIM3, stronger effect = lower value
[8] = locus YNL197C, strain WHI3, stronger effect = lower value
[9] = locus YNL224C, strain SQS1, stronger effect = lower value
[10] = locus YNL322C, strain KRE1, stronger effect = lower value
[11] = locus YOR083W, strain WHI5 (second series), stronger effect = lower value

Measured: normalized growth

O=C(O)CCc1nc(-c2ccccc2)c(-c2ccccc2)o1
active: locus YBR229C, strain ROT2, stronger effect = lower value 0.929 | locus YCL061C, strain MRC1, stronger effect = lower value 0.92 | [6] 0.909 | locus YJR075W, strain HOC1, stronger effect = lower value 0.888 | locus YLR058C, strain SHM2 (second series), stronger effect = lower value 0.929 | locus YLR113W, strain HOG1, stronger effect = lower value 0.787 | locus YMR219W, strain ESC1, stronger effect = lower value 0.944 | locus YMR263W, strain SAP30, stronger effect = lower value 0.9
1 (inactive) and 0.926 (active): [10]
inactive: locus YAL013W, strain DEP1, stronger effect = lower value 0.974 | locus YAL021C, strain ccr4, stronger effect = lower value 0.966 | locus YAL026C, strain drs2, stronger effect = lower value 0.929 | locus YAL030W, strain snc1, stronger effect = lower value 0.958 | [1] 0.978 | locus YBL061C, strain skt5, stronger effect = lower value 0.965 | locus YBR009C, strain hhf1, stronger effect = lower value 0.964 | locus YBR023C, strain chs3, stronger effect = lower value 0.979 | locus YBR171W, strain sec66, stronger effect = lower value 0.949 | locus YBR231C, strain swc5, stronger effect = lower value 0.96 | locus YBR279W, strain paf1, stronger effect = lower value 0.975 | locus YCL011C, strain gbp2, stronger effect = lower value 0.943 | locus YCL016C, strain dcc1, stronger effect = lower value 0.954 | [2] 0.996 | locus YCL069W, strain vba3, stronger effect = lower value 0.965 | locus YCR088W, strain abp1, stronger effect = lower value 0.962 | locus YDL005C, strain med2, stronger effect = lower value 0.959 | locus YDL040C, strain nat1, stronger effect = lower value 0.955 | locus YDL101C, strain DUN1, stronger effect = lower value 0.995 | locus YDR001C, strain nth1, stronger effect = lower value 0.925 | locus YDR069C, strain doa4, stronger effect = lower value 0.954 | locus YDR137W, strain rgp1, stronger effect = lower value 0.925 | [3] 1 and 1.04 | locus YDR159W, strain sac3, stronger effect = lower value 0.916 | locus YDR195W, strain ref2 0.969 | locus YDR297W, strain sur2, stronger effect = lower value 0.955 | locus YDR334W, strain swr1, stronger effect = lower value 0.948 | locus YDR335W, strain msn5, stronger effect = lower value 0.965 | [4] 0.979 | locus YDR392W, strain spt3, stronger effect = lower value 0.831 | locus YEL003W, strain gim4, stronger effect = lower value 0.943 | locus YEL037C, strain rad23, stronger effect = lower value 0.968 | locus YEL061C, strain CIN8 (second series), stronger effect = lower value 0.941 | locus YEL061C, strain CIN8, stronger effect = lower value 1 | [5] 0.998 | locus YER015W, strain faa2, stronger effect = lower value 0.974 | locus YER016W, strain bim1, stronger effect = lower value 0.961 | locus YER111C, strain swi4, stronger effect = lower value 0.958 | locus YER155C, strain BEM2 (second series), stronger effect = lower value 0.958 | locus YFR010W, strain ubp6, stronger effect = lower value 0.958 | locus YGL167C, strain pmr1, stronger effect = lower value 0.961 | locus YGL173C, strain kem1, stronger effect = lower value 0.958 | locus YGL227W, strain vid30, stronger effect = lower value 0.957 | locus YGL240W, strain doc1, stronger effect = lower value 0.95 | locus YGL253W, strain hxk2, stronger effect = lower value 0.957 | locus YGR229C, strain SMI1, stronger effect = lower value 0.976 | locus YHR013C, strain ard1, stronger effect = lower value 0.938 | locus YHR027C, strain rpn1, stronger effect = lower value 0.971 | locus YHR030C, strain SLT2, stronger effect = lower value 0.935 and 1.03 | locus YHR079C, strain IRE1, stronger effect = lower value 0.967 | locus YHR087W, strain rtc3, stronger effect = lower value 0.925 | locus YHR142W, strain chs7, stronger effect = lower value 0.963 | locus YJL092W, strain hpr5, stronger effect = lower value 0.949 | locus YJL095W, strain BCK1 (second series), stronger effect = lower value 0.959 | locus YJL095W, strain BCK1, stronger effect = lower value 0.901 | locus YJL115W, strain asf1, stronger effect = lower value 0.956 | locus YJL129C, strain trk1, stronger effect = lower value 0.926 | locus YJL154C, strain vps35, stronger effect = lower value 0.966 | locus YJL164C, strain tpk1, stronger effect = lower value 0.954 | locus YJL166W, strain qcr8, stronger effect = lower value 0.976 | locus YJR043C, strain POL32, stronger effect = lower value 0.959 | locus YJR066W, strain TOR1, stronger effect = lower value 0.884 | locus YKL160W, strain elf1, stronger effect = lower value 0.982 | locus YKL190W, strain CNB1, stronger effect = lower value 0.983 | locus YKR026C, strain gcn3, stronger effect = lower value 0.958 | locus YKR091W, strain srl3, stronger effect = lower value 0.957 | locus YLL001W, strain dnm1, stronger effect = lower value 0.973 | locus YLL026W, stronger effect = lower value 0.965 | locus YLL041C, strain sdh2, stronger effect = lower value 0.961 | locus YLR027C, strain aat2, stronger effect = lower value 0.966 | locus YLR039C, strain RIC1, stronger effect = lower value 0.994 | locus YLR085C, strain ARP6, stronger effect = lower value 0.92 | locus YLR221C, strain rsa3, stronger effect = lower value 0.935 | locus YLR258W, strain gsy2, stronger effect = lower value 0.955 | locus YLR262C, strain YPT6 (second series), stronger effect = lower value 0.951 | locus YLR262C, strain YPT6, stronger effect = lower value 1.02 | locus YLR320W, strain mms22, stronger effect = lower value 0.933 | locus YLR342W, strain FKS1, stronger effect = lower value 0.97 | locus YLR357W, strain rsc2, stronger effect = lower value 0.985 | locus YLR370C, strain arc18, stronger effect = lower value 0.961 | locus YLR384C, strain iki3, stronger effect = lower value 0.98 | locus YML094W, strain GIM5, stronger effect = lower value 1.02 | locus YML120C, strain ndi1, stronger effect = lower value 0.952 | locus YMR058W, strain fet3, stronger effect = lower value 0.956 | locus YMR125W, strain sto1, stronger effect = lower value 0.938 | locus YMR129W, stronger effect = lower value 0.943 | locus YMR205C, strain PFK2, stronger effect = lower value 0.954 | locus YMR231W, strain pep5, stronger effect = lower value 0.967 | locus YMR307W, strain GAS1, stronger effect = lower value 1 and 0.949 | locus YNL071W, strain lat1, stronger effect = lower value 0.935 | [7] 0.964 | locus YNL175C, strain NOP13, stronger effect = lower value 0.986 | locus YNL183C, strain NPR1, stronger effect = lower value 0.868 | [8] 0.987 | locus YNL209W, strain ssb2, stronger effect = lower value 0.972 | [9] 0.977 | locus YNL248C, strain rpa49, stronger effect = lower value 0.974 | locus YNL298W, strain CLA4 (second series), stronger effect = lower value 1 | locus YNL322C, strain KRE1 (second series), stronger effect = lower value 0.949 | locus YNR030W, strain Alg12, stronger effect = lower value 1 | locus YNR049C, strain mso1, stronger effect = lower value 0.941 | locus YOR001W, strain rrp6, stronger effect = lower value 1 | locus YOR070C, strain gyp1, stronger effect = lower value 0.963 | locus YOR080W, strain dia2, stronger effect = lower value 0.957 | [11] 1 | locus YOR083W, strain WHI5, stronger effect = lower value 0.982 | locus YOR106W, strain vam3, stronger effect = lower value 0.973 | locus YOR231W, strain MKK1, stronger effect = lower value 0.942 | locus YOR265W, strain rbl2, stronger effect = lower value 0.97 | locus YOR270C, strain vph1, stronger effect = lower value 0.952 | locus YOR290C, strain snf2, stronger effect = lower value 0.93 | locus YPL051W, strain arl3, stronger effect = lower value 0.98 | locus YPL055C, strain LGE1, stronger effect = lower value 0.996 | locus YPL078C, strain atp4, stronger effect = lower value 0.972 | locus YPL106C, strain sse1, stronger effect = lower value 0.869 | locus YPL240C, strain hsp82, stronger effect = lower value 0.963 | locus YPL241C, strain CIN2, stronger effect = lower value 1 and 0.984 | locus YPL256C, strain CLN2, stronger effect = lower value 0.96 | locus YPR135W, strain CTF4, stronger effect = lower value 1.08

CCCOC(=O)c1c(-c2ccccc2)nc(CC)c(C(=O)SCC)c1CCC
inactive: [1] 1.04 | [2] 1 | [3] 1.01 | [4] 0.982 | [5] 1.01 | [6] 0.974 | locus YNL128W, strain TEP1, stronger effect = lower value 1.09 | [7] 1.02 | [8] 1.02 | [9] 1.04 | [10] 0.993 | [11] 1.09
